What all share (experiment): DAPPL (digital affinity profiling via proximity ligation, sequencing); 10 mM Tris-HCl pH 7.5, 50 mM NaCl, 1 mM DTT, 4% glycerol, room temperature, 30 min; GST-TFs on glutathione beads, 16-mer random dsDNA library, 0.1% formaldehyde crosslink after washing; high values mean tight binding
Assay [1] addresses T1, FEV (Homo sapiens, UniProt Q99581 1-238).
T1 sequence: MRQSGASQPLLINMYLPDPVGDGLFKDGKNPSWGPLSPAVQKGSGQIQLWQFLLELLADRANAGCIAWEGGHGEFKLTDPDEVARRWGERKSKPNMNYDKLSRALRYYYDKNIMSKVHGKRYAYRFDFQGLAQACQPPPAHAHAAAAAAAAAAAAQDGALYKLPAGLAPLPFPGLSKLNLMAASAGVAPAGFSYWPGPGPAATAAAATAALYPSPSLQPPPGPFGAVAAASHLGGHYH
The conditions noted are these: protein: recombinant; tags: N-terminal GST; dsDNA, one strand shown. The procedure, abridged: (§1)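 Binding signal is defined as a hexamer's read frequency for one factor over its frequency for the tag-only sample. To obtain reads, GST-fused human transcription factors were expressed in yeast, captured on glutathione beads, barcoded with DNA and pooled with that sample. Pools met 200 nmole of a 16-mer random double-stranded DNA library in Tris/NaCl/DTT/glycerol buffer for 30 min at room temperature before washing, 0.1% formaldehyde crosslinking, proximity ligation (BsaI/T4 ligase, 1 h, 37 °C), PCR and Illumina NextSeq500 sequencing.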

The target in assay [2] is ETV5 (Homo sapiens, UniProt P41161 1-510). The conditions noted are these: protein: recombinant; tags: N-terminal GST; dsDNA, one strand shown. Summed up:
as §1

Assay [3] has as its target HSF1 (Homo sapiens, UniProt Q00613 1-529). As to conditions: protein: recombinant; tags: N-terminal GST; chain copies: 3; dsDNA, one strand shown. The procedure, abridged:
as §1

Assay [4] deals with T2, SPIC (Homo sapiens, UniProt Q8N5J4 1-248).
T2 sequence: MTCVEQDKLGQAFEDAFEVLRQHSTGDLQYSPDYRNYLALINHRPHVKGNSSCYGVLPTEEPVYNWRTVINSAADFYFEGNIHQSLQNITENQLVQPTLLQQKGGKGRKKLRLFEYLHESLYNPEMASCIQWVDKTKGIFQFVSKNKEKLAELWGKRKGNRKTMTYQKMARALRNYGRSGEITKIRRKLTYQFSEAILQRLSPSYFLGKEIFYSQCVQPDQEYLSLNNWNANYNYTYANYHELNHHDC
The conditions noted are these: protein: recombinant; tags: N-terminal GST; dsDNA, one strand shown. The procedure, abridged: as §1

The target of assay [5] is ELF4 (Homo sapiens, UniProt Q99607 1-663). The conditions noted are these: protein: recombinant; tags: N-terminal GST; dsDNA, one strand shown. Summed up:
as §1

The target of assay [6] is T3, ELK4 (Homo sapiens, UniProt P28324-2 1-405).
T3 sequence: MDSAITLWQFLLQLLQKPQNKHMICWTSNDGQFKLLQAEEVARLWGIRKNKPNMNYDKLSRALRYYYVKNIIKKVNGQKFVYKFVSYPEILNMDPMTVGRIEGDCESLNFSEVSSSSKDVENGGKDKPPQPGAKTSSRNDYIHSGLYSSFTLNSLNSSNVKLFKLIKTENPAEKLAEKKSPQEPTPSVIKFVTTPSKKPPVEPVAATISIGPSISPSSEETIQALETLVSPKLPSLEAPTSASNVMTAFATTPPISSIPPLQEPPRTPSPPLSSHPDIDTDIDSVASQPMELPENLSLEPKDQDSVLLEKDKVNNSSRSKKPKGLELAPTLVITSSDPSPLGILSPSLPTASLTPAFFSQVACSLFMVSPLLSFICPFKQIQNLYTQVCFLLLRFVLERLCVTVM
The conditions noted are these: protein: recombinant; tags: N-terminal GST; dsDNA, one strand shown. The procedure, abridged: as §1

Assay [7] has as its target T4, ETV2 (Homo sapiens, UniProt O00321 1-342).
T4 sequence: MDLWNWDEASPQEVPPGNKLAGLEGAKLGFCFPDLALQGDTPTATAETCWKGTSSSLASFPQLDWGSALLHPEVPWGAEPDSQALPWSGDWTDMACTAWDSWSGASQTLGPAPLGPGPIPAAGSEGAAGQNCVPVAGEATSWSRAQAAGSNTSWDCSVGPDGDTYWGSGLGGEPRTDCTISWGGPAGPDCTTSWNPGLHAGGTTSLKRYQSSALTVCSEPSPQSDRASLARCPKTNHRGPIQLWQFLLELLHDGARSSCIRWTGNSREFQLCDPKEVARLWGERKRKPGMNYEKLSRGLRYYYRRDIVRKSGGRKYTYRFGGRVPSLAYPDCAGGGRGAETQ
As to conditions: protein: recombinant; tags: N-terminal GST; dsDNA, one strand shown. The procedure, abridged:
as §1

Assay [8] has as its target T5, ELF3 (Homo sapiens, UniProt P78545 1-371).
T5 sequence: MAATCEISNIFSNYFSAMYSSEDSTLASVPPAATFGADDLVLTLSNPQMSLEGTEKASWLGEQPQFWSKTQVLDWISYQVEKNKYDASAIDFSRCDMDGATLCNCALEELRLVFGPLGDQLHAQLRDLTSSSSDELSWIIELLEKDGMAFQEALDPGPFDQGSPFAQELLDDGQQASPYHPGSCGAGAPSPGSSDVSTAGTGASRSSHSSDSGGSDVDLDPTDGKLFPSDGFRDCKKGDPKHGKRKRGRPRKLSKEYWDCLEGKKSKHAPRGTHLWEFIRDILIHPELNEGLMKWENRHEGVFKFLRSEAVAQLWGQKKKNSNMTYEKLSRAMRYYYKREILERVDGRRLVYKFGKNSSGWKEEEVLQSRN
As to conditions: protein: recombinant; tags: N-terminal GST; dsDNA, one strand shown. Summed up:
as §1

Assay [9] addresses CRX (Homo sapiens, UniProt O43186 1-299). The conditions noted are these: protein: recombinant; tags: N-terminal GST; dsDNA, one strand shown. Summed up: as §1
Assay [10] concerns the target ETV1 (Homo sapiens, UniProt P50549 1-477). As to conditions: protein: recombinant; tags: N-terminal GST; dsDNA, one strand shown. Summed up:
as §1

Assay [11] deals with T6, ERF (Homo sapiens, UniProt P50548 1-548).
T6 sequence: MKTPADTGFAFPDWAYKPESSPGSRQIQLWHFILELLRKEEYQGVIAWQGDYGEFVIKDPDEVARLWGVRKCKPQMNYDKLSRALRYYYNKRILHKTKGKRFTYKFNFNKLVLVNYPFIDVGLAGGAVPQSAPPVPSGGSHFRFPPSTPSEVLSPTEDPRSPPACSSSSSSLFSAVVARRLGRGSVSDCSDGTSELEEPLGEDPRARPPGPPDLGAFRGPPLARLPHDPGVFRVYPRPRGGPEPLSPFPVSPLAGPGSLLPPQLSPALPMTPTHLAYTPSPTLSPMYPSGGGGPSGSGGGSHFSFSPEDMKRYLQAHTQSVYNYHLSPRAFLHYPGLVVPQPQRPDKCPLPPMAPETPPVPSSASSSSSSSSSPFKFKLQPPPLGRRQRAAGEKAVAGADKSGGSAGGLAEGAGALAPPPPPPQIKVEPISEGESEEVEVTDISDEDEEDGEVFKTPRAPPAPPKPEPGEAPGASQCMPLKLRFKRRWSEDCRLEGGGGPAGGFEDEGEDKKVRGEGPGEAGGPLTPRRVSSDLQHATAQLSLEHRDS
As to conditions: protein: recombinant; tags: N-terminal GST; dsDNA, one strand shown. The procedure, abridged:
as §1

The target of assay [12] is T7, ETV3L (Homo sapiens, UniProt Q6ZN32 1-361).
T7 sequence: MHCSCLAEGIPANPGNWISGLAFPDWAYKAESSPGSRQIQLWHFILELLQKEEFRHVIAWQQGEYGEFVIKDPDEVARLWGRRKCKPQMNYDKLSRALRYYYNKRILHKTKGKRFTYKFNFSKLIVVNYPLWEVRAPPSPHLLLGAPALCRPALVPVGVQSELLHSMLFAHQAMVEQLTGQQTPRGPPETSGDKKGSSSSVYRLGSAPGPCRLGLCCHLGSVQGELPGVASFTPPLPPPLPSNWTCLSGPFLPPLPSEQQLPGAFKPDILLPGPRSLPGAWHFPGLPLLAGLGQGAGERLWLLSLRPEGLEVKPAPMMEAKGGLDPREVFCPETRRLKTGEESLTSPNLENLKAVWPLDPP
The conditions noted are these: protein: recombinant; tags: N-terminal GST; dsDNA, one strand shown. Summed up:
as §1

Assay [13] deals with T8, ETS2 (Homo sapiens, UniProt P15036 1-469).
T8 sequence: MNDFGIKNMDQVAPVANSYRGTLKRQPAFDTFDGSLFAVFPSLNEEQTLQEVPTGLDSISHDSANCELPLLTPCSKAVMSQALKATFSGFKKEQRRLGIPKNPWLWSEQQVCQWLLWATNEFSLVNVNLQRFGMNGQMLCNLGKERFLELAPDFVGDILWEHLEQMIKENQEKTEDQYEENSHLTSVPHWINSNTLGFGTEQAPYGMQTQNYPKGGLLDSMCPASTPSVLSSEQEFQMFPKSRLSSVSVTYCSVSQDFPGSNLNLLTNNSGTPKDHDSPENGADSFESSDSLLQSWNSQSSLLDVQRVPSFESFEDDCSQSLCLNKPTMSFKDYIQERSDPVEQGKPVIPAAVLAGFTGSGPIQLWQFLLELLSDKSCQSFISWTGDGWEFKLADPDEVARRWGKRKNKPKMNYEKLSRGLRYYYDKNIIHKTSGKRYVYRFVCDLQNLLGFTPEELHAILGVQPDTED
As to conditions: protein: recombinant; tags: N-terminal GST; dsDNA, one strand shown. The procedure, abridged: as §1

Assay [14] has as its target T9, SPDEF (Homo sapiens, UniProt O95238 1-335).
T9 sequence: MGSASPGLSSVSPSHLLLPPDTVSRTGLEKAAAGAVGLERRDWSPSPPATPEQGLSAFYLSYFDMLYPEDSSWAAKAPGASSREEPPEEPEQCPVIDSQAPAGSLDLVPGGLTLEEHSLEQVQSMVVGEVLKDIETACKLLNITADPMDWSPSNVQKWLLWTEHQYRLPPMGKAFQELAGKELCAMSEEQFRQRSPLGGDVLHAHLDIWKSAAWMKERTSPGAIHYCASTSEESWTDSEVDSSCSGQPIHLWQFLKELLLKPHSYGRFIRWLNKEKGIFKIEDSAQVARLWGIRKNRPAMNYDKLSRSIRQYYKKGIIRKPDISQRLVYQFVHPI
As to conditions: protein: recombinant; tags: N-terminal GST; dsDNA, one strand shown. The procedure, abridged:
as §1

Assay [15] deals with T10, ETV7 (Homo sapiens, UniProt Q9Y603 1-341).
T10 sequence: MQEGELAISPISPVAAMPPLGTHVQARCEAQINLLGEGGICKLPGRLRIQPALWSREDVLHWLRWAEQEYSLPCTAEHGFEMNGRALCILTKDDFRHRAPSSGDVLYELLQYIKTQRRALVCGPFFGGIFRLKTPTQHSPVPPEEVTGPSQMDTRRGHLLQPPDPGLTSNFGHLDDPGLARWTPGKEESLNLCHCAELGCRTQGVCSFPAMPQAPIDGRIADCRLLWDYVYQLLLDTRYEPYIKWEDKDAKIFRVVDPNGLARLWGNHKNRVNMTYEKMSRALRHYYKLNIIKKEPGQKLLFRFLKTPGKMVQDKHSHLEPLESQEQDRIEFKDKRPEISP
As to conditions: protein: recombinant; tags: N-terminal GST; dsDNA, one strand shown. Summed up: as §1

In assay [16] the target is T11, ELF5 (Homo sapiens, UniProt Q9UKW6-2 1-255).
T11 sequence: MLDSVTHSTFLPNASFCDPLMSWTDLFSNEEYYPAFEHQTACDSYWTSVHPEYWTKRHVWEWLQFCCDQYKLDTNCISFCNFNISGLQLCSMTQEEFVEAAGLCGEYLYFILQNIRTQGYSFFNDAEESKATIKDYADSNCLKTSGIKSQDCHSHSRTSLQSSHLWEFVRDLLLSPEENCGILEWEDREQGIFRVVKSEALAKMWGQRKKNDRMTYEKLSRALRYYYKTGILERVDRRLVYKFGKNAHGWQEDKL
The conditions noted are these: protein: recombinant; tags: N-terminal GST; dsDNA, one strand shown. The procedure, abridged: as §1

Assay [17] concerns the target T12, ETV3 (Homo sapiens, UniProt P41162-2 1-143).
T12 sequence: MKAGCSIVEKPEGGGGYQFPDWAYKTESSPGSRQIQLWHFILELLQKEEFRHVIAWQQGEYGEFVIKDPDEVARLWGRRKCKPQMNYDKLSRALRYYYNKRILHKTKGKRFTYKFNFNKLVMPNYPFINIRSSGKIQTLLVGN
The conditions noted are these: protein: recombinant; tags: N-terminal GST; dsDNA, one strand shown. The procedure, abridged: as §1

In assay [18] the target is ETV6 (Homo sapiens, UniProt P41212 1-452). As to conditions: protein: recombinant; tags: N-terminal GST; dsDNA, one strand shown. The procedure, abridged:
as §1

Chain of ETV6 (P41212 whole entry): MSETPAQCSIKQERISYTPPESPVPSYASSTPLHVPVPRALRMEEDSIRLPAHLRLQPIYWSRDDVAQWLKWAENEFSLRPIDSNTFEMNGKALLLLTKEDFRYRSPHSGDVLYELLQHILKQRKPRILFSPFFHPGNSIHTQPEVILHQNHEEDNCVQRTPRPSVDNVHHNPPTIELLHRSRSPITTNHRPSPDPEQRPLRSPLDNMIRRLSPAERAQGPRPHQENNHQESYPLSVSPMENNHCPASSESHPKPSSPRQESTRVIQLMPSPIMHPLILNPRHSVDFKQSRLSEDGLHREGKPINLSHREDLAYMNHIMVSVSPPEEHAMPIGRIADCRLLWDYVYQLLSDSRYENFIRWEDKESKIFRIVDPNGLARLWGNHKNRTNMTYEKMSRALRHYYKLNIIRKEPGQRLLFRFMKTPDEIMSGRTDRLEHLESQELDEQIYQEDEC
Chain of ETV1 (P50549 whole entry): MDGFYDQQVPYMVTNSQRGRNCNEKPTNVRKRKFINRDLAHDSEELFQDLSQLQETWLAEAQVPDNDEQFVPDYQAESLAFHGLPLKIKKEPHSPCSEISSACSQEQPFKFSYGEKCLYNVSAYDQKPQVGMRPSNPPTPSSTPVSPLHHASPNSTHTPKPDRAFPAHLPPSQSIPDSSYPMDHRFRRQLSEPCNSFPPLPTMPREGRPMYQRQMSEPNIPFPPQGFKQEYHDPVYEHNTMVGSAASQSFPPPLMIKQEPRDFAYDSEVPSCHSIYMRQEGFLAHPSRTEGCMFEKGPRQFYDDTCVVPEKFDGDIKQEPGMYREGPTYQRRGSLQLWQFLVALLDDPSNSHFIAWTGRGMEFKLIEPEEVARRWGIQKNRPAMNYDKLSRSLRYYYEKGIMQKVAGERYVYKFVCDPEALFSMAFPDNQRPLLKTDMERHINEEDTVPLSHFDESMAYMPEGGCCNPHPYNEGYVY
Chain of ELF4 (Q99607 whole entry): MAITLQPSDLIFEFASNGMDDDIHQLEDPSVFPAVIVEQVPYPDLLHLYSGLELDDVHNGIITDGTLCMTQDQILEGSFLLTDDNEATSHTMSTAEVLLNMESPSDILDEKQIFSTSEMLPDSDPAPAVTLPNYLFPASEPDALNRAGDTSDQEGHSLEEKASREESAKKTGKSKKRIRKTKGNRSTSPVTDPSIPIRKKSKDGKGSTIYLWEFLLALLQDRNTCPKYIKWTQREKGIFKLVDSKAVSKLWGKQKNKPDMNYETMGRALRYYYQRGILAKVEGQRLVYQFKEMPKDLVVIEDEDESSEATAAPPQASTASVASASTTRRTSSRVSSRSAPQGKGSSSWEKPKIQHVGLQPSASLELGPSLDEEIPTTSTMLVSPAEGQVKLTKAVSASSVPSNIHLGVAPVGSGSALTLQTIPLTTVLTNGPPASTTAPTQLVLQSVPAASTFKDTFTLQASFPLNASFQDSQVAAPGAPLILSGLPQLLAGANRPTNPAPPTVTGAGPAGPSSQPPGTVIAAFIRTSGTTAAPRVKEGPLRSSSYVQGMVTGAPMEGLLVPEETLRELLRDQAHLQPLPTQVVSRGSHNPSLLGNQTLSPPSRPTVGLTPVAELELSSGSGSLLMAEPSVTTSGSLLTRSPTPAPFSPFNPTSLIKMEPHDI
Chain of CRX (O43186 whole entry): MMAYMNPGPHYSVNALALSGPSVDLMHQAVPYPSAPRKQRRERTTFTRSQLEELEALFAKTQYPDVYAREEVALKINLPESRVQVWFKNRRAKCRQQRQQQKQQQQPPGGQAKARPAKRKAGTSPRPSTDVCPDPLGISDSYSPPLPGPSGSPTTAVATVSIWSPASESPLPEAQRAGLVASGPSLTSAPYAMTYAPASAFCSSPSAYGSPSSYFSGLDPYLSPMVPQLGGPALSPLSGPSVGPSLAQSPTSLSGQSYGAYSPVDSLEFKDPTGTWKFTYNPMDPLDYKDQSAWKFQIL
Chain of ETV5 (P41161 whole entry): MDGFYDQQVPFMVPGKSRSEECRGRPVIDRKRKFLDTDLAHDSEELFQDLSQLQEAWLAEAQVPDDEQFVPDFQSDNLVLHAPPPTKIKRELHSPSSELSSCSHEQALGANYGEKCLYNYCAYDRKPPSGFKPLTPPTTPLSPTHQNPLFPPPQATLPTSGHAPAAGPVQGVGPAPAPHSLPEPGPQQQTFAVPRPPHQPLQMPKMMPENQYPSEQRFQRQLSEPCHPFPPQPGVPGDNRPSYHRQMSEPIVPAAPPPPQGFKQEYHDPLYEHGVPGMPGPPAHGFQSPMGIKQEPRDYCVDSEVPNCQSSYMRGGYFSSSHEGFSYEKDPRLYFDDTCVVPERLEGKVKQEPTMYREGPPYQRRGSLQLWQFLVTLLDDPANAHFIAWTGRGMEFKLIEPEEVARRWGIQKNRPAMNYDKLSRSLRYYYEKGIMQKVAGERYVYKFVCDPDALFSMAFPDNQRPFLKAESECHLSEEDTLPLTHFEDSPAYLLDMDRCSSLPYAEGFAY
Chain of HSF1 (Q00613 whole entry): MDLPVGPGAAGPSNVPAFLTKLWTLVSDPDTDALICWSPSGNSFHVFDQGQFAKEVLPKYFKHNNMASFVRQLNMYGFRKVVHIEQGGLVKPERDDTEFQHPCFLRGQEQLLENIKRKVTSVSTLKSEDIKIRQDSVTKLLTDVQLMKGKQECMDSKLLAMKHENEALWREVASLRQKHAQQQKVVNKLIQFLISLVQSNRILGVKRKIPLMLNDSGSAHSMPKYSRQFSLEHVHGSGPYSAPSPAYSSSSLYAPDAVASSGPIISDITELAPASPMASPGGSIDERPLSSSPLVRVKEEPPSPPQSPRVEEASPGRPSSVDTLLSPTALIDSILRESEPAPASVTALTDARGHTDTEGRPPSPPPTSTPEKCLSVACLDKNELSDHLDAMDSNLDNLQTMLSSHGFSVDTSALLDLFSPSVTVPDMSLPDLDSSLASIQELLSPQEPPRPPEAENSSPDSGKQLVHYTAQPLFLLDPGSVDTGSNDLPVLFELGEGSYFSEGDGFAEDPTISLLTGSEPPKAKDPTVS

Turning to TTAATA, the binding signal in assay [1] was 1.19 fold enrichment (6-mer frequency, TF over GST control); in assay [2], 1.15 fold enrichment (6-mer frequency, TF over GST control); in assay [3], 2.09 fold enrichment (6-mer frequency, TF over GST control); in assay [4], 1.11 fold enrichment (6-mer frequency, TF over GST control); in assay [5] it was 1.23 fold enrichment (6-mer frequency, TF over GST control); in assay [6] it was 1.08 fold enrichment (6-mer frequency, TF over GST control). For the same sequence, the binding signal is 1.25 fold enrichment (6-mer frequency, TF over GST control) in assay [7]; 1.06 fold enrichment (6-mer frequency, TF over GST control) in assay [8]; 3.19 fold enrichment (6-mer frequency, TF over GST control) in assay [9]; 1.09 fold enrichment (6-mer frequency, TF over GST control) in assay [10]; 1.24 fold enrichment (6-mer frequency, TF over GST control) in [11]; 1.28 fold enrichment (6-mer frequency, TF over GST control) in assay [12]. Moreover, the binding signal was 1.21 fold enrichment (6-mer frequency, TF over GST control) in [13]; 1.14 fold enrichment (6-mer frequency, TF over GST control) in [14]; 1.23 fold enrichment (6-mer frequency, TF over GST control) in [15]; 1.12 fold enrichment (6-mer frequency, TF over GST control) in [16]; 1.09 fold enrichment (6-mer frequency, TF over GST control) in assay [17]; 1.15 fold enrichment (6-mer frequency, TF over GST control) in assay [18].

(Values after PMC7862700, “An all-to-all approach to the identification of sequence-specific readers for epigenetic DNA modifications on cytosine”.)
